CHX counter: Cycloheximide Counterscreen for Small Molecule Inhibitors of Shiga Toxin. cell reporter, cycloheximide protein synthesis inhibition counterscreen. max response, %. hit rate 12% among 300,000; in the data active means max response mostly above about 13%, no sharp cut-off; inactive means mostly below about 14%; further: read at 38.3 µM for the half of the compounds with a filed dose; 0% is about no effect
Pf growth 48h: Primary qHTS for delayed death inhibitors of the malarial parasite plastid, 48 hour incubation. P. falciparum luciferase growth in erythrocytes, 48 h. Potency, µM (titrated, usually from 28.7 µM), without a hit: at the top dose activity change, negative = inhibition, usual class: inhibitors. AID 504832, 2011. hit rate 5.9% among 310,000; further: potency means the concentration at half of the fitted maximal effect; on the % scale 0 is the no-effect control and ±100 the full control effect
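Here the parasites carry a stable luciferase gene and grow inside erythrocytes in Albumax-based RPMI medium with compound for one erythrocytic cycle. Activity is scored as loss of luminescent signal.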
Shiga inhibitor: A qHTS for Small Molecule Inhibitors of Shiga Toxin. hit rate 9.2% among 290,000. inhibition, % at 38.7 µM. Vero cells, Shiga toxin protein synthesis inhibition reporter; in the data active means inhibition mostly above about 28%, no sharp cut-off; inactive means mostly below about 43%; further: 0% is about no effect
Pf growth 96h: Primary qHTS for delayed death inhibitors of the malarial parasite plastid, 96 hour incubation; P. falciparum luciferase reporter growth, 96 h; Potency, µM (series often up to 28.7 µM), without a hit: top-dose activity change, negative = inhibition, usual class: inhibitors; AID 504834, 2011; hit rate 6.9% among 320,000; further: potency means the concentration at half of the fitted maximal effect; on the % scale 0 is the no-effect control and ±100 the full control effect
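Two parasite generations (96 h, 37 C, 5% CO2) of compound exposure in infected erythrocytes (0.05% parasitemia, 2% hematocrit). Luciferase-reporter P. falciparum; decreased luminescence indicates inhibited growth, aimed at apicoplast-acting delayed death.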
HCMV inh: qHTS Assay for inhibitors of the human cytomegalovirus (HCMV); HFF cells, HCMV-luciferase reporter, 72 h; hits give low values; activity change, negative = inhibition, % at 57.5 µM; hit rate 4.5% among 410,000; AID 1259415, 2018; in the data active means activity change below about -60%; inconclusive means no clear call, values can overlap the other calls; inactive means above about -39%; further: on the % scale 0 is the no-effect control and ±100 the full control effect
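Cell-based, HFFs, 1000 cells/well, 16 h 37C; cpds in DMSO + HCMV-luc, MOI 1 PFU/cell; 72 h 37C; OneGlo luminescence after 5 min RT; norm. to buffer vs Salinomycin 10uM.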
The depositor's hits bear a star; i = inactive; u = inconclusive; x = no result shown; [ ] = remark or other dose. A selection: hits, their analogues and other compounds. The true share with any hit is near 20%. Unless noted, the call rests on the fitted dose curve; in most records, active means well fitted inhibition curve with a large enough effect; inconclusive means small, poorly fitted or top-dose-only effect, or another doubt; inactive means no such curve, though single readings can be large or run the other way.

SMILES	CHX counter	Pf growth 48h	Shiga inhibitor	Pf growth 96h	HCMV inh
CC(C)c1ccccc1NC(=O)Cn1cnc2c1c(=O)n(C)c(=O)n2C	x	x	x	x	10.6
O=C(O)CC1SC(=Nc2ccccc2)N(c2ccccc2)C1=O (configuration not stated)	1.0	3.6%	-8.3	u	-4.9
CCOC(=O)c1sc(SC)c2c1CCC/C2=N/OC	-1.8	15.6%	-2.5	5.9%	2.8
CCN1c2ccccc2-c2nc3ccccc3n2C1c1cccs1 (configuration not stated)	6.7	8.28µM*	14.3	3.7µM*	u
COC(=O)c1cc2sc(C)cc2n1Cc1ccc(F)cc1Cl	x	x	x	x	22.4
CCOC(=O)CN1C(=O)N(c2ccc(C)c(C)c2)S(=O)(=O)c2ccccc21	x	x	x	x	-6.4
COC(=O)[C@@]1(Cc2ccc(F)cc2)[C@H]2c3cc(C(=O)N(C)C)n(Cc4ccsc4Br)c3C[C@H]2CN1C(=O)c1ccccc1	x	x	x	x	4.9
O=C(NCCc1ccncc1)c1ccc2nc(Cc3cccc(Cl)c3)oc2c1	-0.2	10.3%	-9.9	-44.3%	-70.2*
CN(Cc1ccc(F)cc1)C(=O)c1cccc(S(=O)(=O)N2CCN(c3ccccc3)CC2)c1	x	9.28µM*	x	u	-26.6
Cc1ccc(-c2cccc(C3CC=CC4C3C(=O)N(Cc3ccccc3)C4c3cc(C)ccc3F)c2)cc1 (configuration not stated)	22.5	4.65µM*	24.4	7.38µM*	-39.6
COc1ccc(-n2nc(C(=O)NCC(=O)Nc3cccc(Cl)c3)c3ccccc3c2=O)cc1	-2.9	9.28µM*	-6.4	11.7µM*	-17.2
CC(C)c1onc(-c2c(Cl)cccc2Cl)c1COc1ccc(/C=C/c2cccc(C(=O)O)c2)c(Cl)c1	35.9*	x	60.2*	x	x
CN(C)c1ccc(CNC(=O)c2cnc(N3CCNC3=O)s2)cc1	x	x	x	x	8.5
OCCOCCOc1ccc(-c2nn[nH]n2)cc1	-4.3	i	-12.5	18.5%	u
COc1ccccc1C(=O)O[C@H]1[C@H](Cc2ccccc2)NS(=O)(=O)[C@H]2C[C@@H]3C=C[C@]12O3	x	u	x	5.86µM*	0.1
COc1cccc(-c2cc(C(=O)N/N=C/c3ccco3)c3ccccc3n2)c1	25.5*	u	66.9*	u	7.8
Cc1ccccc1NC(=O)COc1ccc2oc3c(c2c1)CCCC3	x	x	x	x	8.8
CCN(CC(=O)Nc1ccc2c(c1)OCCO2)CC(=O)Nc1ccc2c(c1)OCO2	15.4	u	20.8	-35.5%	-35.7
O=C(NCCCNc1ccnc2cc(Cl)ccc12)c1ccccc1F	9.4	0.465µM*	2.6	0.415µM*	-34.0
c1ccc(Cn2ncc3ccccc32)cc1	7.6	4.2%	18.2	-0.8%	9.9
CCOc1cc(CNCCCN2CCOCC2)cc(Br)c1OCC(=O)Nc1cccc(C(F)(F)F)c1	-12.4	1.17µM*	69.6	0.657µM*	-17.5
O=C(/C=C/c1ccccc1[N+](=O)[O-])NC1CCCC1	19.0*	38.0%[5.75 µM]	69.7*	-3.3%	-0.1
CCOc1cc(C(=O)NC(C)C2CCCO2)cc(OCC)c1OCC (configuration not stated)	-3.9	40.7%[1.15 µM]	-8.1	11.7µM*	-3.6
CCc1cccc(NC(=O)C2CCN(S(=O)(=O)c3cccc(-c4noc(C)n4)c3)CC2)c1	x	x	x	x	-61.0*
Cc1[nH]c2c(C)cccc2c(=O)c1CN1CCCCCC1	-4.7	-16.9%	-0.3	u	-21.9
SMILES	CHX counter	Pf growth 48h	Shiga inhibitor	Pf growth 96h	HCMV inh
Cc1onc(-c2ccccc2Cl)c1C(=O)OCC(=O)Nc1cccc(S(=O)(=O)N2CCOCC2)c1	-5.0	u	-2.0	31.0%[1.15 µM]	-11.2
O=C(COc1ccc(S(=O)(=O)NC2CCCCC2)cc1)NC1CCCCC1	-2.8	14.7µM*	-1.8	u	-23.1
Cc1cc(/C=C2\SC(=S)N(Cc3ccco3)C2=O)c(C)n1-c1ccccc1	73.2*	u	80.3*	u	-67.4*
Cc1ccc(S(=O)(=O)N(C)C)cc1NC(=S)Nc1ccc2cn[nH]c2c1	0.7	-4.5%	-13.8	7.5%	-66.9*
Cc1cccc(NC(=O)COC(=O)C(NC(=O)c2cccc(S(=O)(=O)N3CCOCC3)c2)C(C)C)c1 (configuration not stated)	x	x	x	x	-30.7
Fc1cc(Br)ccc1Nc1nc2ccccc2n2nnnc12	26.9*	47.4%	42.5*	45.3%	-72.9*
Cc1ccc(C(=O)N/N=C/c2cn(Cc3ccccc3)c3ccccc23)cn1	20.4*	4.0%	30.8	42.4%	-37.0
O=C(Cc1ccccc1)NCCS(=O)c1ccc(Cl)cc1 (configuration not stated)	-5.2	12.2%	-23.1	41.7%	-32.7
COc1ccc(/C(O)=C2/C(=O)C(=O)N(c3ccccn3)C2c2ccc(OC)c(OC)c2)cc1 (configuration not stated)	-2.3	14.7%	45.4	2.0%	15.4
COc1cc(OC)cc(C(=O)NCC(=O)N2CCN(S(=O)(=O)c3ccccc3F)CC2)c1	x	x	x	x	9.0
COc1ccccc1Nc1cc(C(=O)NCc2cccs2)c2ccccc2n1	x	x	x	x	-15.5
COc1ccc(NC(=S)NC(NC(=O)/C=C/c2ccccc2)C(Cl)(Cl)Cl)cc1 (configuration not stated)	-3.3	u	-9.6	2.33µM*	46.0
CC1CCCC(C)N1CCCNC(=O)c1ccc2c(c1)NC(=O)c1ccccc1S2 (configuration not stated)	9.5	4.15µM*	-2.0	u	-29.0
O=C(Nc1cccc(-c2nc3ccccc3o2)c1)c1cccnc1	19.5	3.8%	-3.5	18.0%	u
COCCCNC(=O)/C(C#N)=C/c1c(N2CCN(c3cccc(Cl)c3)CC2)nc2c(C)cccn2c1=O	-1.4	u	-7.4	u	-15.5
COc1ccc(-c2nc(CNS(=O)(=O)c3ccc(C)cc3)cs2)cc1	x	x	x	x	18.7
CCC(CO)Oc1cc(NCc2ccccc2C(F)(F)F)c2ncn(C(C)C)c2c1 (configuration not stated)	x	x	x	x	70.0
COc1ccc(C(=O)Nc2ccccc2C(=O)N/N=C/c2ccccn2)cc1OC	33.9*	4.15µM*	45.1*	11.7µM*	-109.2*
Clc1ccc(CSc2nnc3ccccn23)c(Cl)c1	60.2*	36.9%	40.5*	47.4%	-22.7
COc1cc(C(=O)N/N=C/c2cn(Cc3cccc(F)c3)c3ccccc23)ccc1O	4.1	-28.4%	17.3	1.65µM*	-30.2
CC(=O)c1cccc(N(C(=O)CNC(=O)c2ccco2)C(C(=O)NCC2CCCO2)c2ccccc2)c1 (configuration not stated)	-0.9	-5.6%	6.8	25.4%	-32.4
Cc1ccc(N(C(=O)c2nsc(Cl)c2Cl)C(C(=O)NC2CCCC2)c2ccc(O)cc2)cc1C (configuration not stated)	8.5	u	-6.1	53.0%	u
Cc1ccc(NC(=O)C2CCN(c3ncnc4sc(C)c(C)c34)CC2)cc1S(=O)(=O)N(C)C	x	4.15µM*	x	4.65µM*	u
CC(Oc1ccccc1)C(=O)Nc1ccc(NC(=O)c2ccccc2)cc1 (configuration not stated)	-3.7	u	-9.1	31.0%	14.0
Cc1ccccc1C(=O)N/N=C/c1ccccn1	52.5*	-24.7%	67.7*	u	85.0
Cc1ccc2oc(C(=O)Nc3nonc3C)c(C)c2c1	28.3*	56.8%	66.5*	-14.5%	-25.1
NCCN	x	-1.6%	x	-9.0%	x
Cn1cc(-c2cc3cnc(Nc4cccc(NS(C)(=O)=O)c4)cc3n2Cc2ccccc2)cn1	x	x	x	x	-87.7*
O=C(O)c1ccc(NC2(C(=O)O)CCCC2)cc1	x	x	x	x	16.4

Source: PubChem (National Center for Advancing Translational Sciences (NCATS))
